Compound activity: PubChem BioAssay, National Center for Advancing Translational Sciences (NCATS)
KB-3-1 tox – KB-3-1 parental cell cytotoxicity | KB-3-1 viability, CellTiter-Glo ATP luminescence, 72 h | Potency, µM (doses to about 46.1 µM), actives largely listed as cytotoxic | 1.4% of 400,000 active; note: % is set by controls: 0 for no effect and ±100 for the full control effect; nearly all actives have a fitted effect of over 60% in size
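Luminescent ATP read-out (CellTiter-Glo) measures survival of drug-naive KB-3-1 cells after 72 h compound exposure at 37 °C. Titration series was screened from lowest to highest concentration, with DMSO vehicle plates as background controls.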
HT1080NT lethal – kills 2HG-producing HT-1080-NT fibrosarcoma cells | HT-1080-NT fibrosarcoma viability, CellTiter-Glo ATP luminescence, 48 h | Potency, µM (doses to about 46.1 µM), for the others: at the highest dose activity, negative = less viability, actives largely listed as cytotoxic | 1.6% of 360,000 active | AID 686970;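 note: NT is the 2HG producing partner of a matched IDH1 knockdown line; 0% = DMSO-treated cells and -100% = media-only wells without cells; nearly all actives have a fitted effect of over 55% in size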
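750 cells/well, RPMI + 5% FBS; 2 h settle, compound pin-transfer, 48 h at 37 degrees C. CellTiter-Glo 10 min RT, luminescence. Normalized to DMSO and media-only wells.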
ATXN viability – viability counter-screen for ATXN expression inhibitors; S2 cells (HEK-293 line with an ATXN2-luciferase reporter) viability, CellTiter-Fluor protease fluorescence, 24 h; Potency, µM (series often up to 56.7 µM), usual class: cytotoxic; 0.49% of 400,000 active; AID 651635; note: nearly all actives have a fitted effect of over 40% in size
ATXN2 expr inh – ATXN2 expression inhibition; HEK-293 ATXN2-luciferase reporter, luminescence, 24 h; Potency, µM (top dose mostly 57 µM), without a hit: at the highest dose activity change, negative = inhibition, actives largely listed as inhibitors; 0.72% of 360,000 active; AID 1745845; note: % is set by controls: 0 for no effect and ±100 for the full control effect; nearly all actives have a fitted effect of over 55% in size
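ATXN2-luciferase reporter cells (luciferase flanked by upstream and downstream ATXN2 gene portions) were treated 24 h at 37 °C with compounds at up to 57 uM. SteadyGlo luminescence gave expression; GF-AFC fluorescence gave viability.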
KB-V1 MDR tox – KB-V1 MDR subline cytotoxicity; 3.4% of 400,000 active; Potency, µM (titrated, usually from 46.1 µM), most hits filed as cytotoxic; KB-V1 MDR cells viability, CellTiter-Glo, 72 h; AID 1347076; note: % is set by controls: 0 for no effect and ±100 for the full control effect; nearly all actives have a fitted effect of over 60% in size
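Compound-treated KB-V1 multidrug-resistant cells, 72 h, 37 degrees C; viability by CellTiter-Glo. Fitted qHTS curves give the values.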
HT1080 IDH1KD tx – HT-1080 IDH1 knockdown cell toxicity (counter line); 2% of 360,000 active; HT-1080 IDH1 knockdown viability, ATP luminescence, 48 h; Potency, µM (titrated, usually from 46.1 µM), without a hit: at the top dose activity, negative = toxicity, hits mostly cytotoxic; AID 686971;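 note: 0% = DMSO wells and -100% = cell-free medium wells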
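Using the IDH1-knockdown HT-1080 line run in the same batch and compound series as the NT line, viability after 48 h at 37 °C was determined by CellTiter-Glo luminescence and expressed as % activity.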
Starred values were filed as active, the others as inactive; i = inactive; ? = inconclusive; . = no result given; [ ] = dose if it differs, or a comment. In the library only some 6.2% were active in any assay of this set; here they are far more common. Calls come from the whole dose curve; as a rule, active = well fitted curve in the direction sought with a large enough effect; inconclusive = small, poorly fitted or top-dose-only effect, or another doubt; inactive = no such curve, though single readings can be large; an effect the other way counts as inactive or inconclusive. Potency is the fitted concentration of half-maximal effect.

SMILES	KB-3-1 tox	HT1080NT lethal	ATXN viability	ATXN2 expr inh	KB-V1 MDR tox	HT1080 IDH1KD tx
CC1CCCN(S(=O)(=O)c2ccc(C(=O)Nc3nnc(-c4ccccn4)o3)cc2)C1 (stereo not drawn)	?	-3.4%	i	.	?	-5.7%
COc1ccc(NC(=O)CSc2cn(CCNC(=O)c3c(F)cccc3F)c3ccccc23)cc1	i	.	i	-18.1%	i	.
Cc1cc(C(=O)Nc2ccon2)cs1	i	3.1%	i	26.0%	i	-1.4%
O=C1C2C3C=CC(C3)C2C(=O)N1c1ccc(Cc2ccncc2)cc1 (stereo not drawn)	i	-5.6%	i	-1.0%	i	?
Cc1ccc(SCCC(=O)Nc2ccccc2Br)cc1	i	13.4%	i	.	i	10.2%
COc1ccc(Cl)cc1NC(=O)Cn1nnc(C(=O)NCc2cccs2)c1N	7.31µM*	.	?	-21.0%	?	.
CCOc1ccccc1NC(=O)C(OC(=O)c1ccc(O)cc1)c1ccccc1 (stereo not drawn)	?	?	i	-1.7%	14.6µM*	23.1µM*
COc1cccc(OC)c1C(=O)N1CC(C)OC(C)C1 (stereo not drawn)	i	2.4%	i	-6.3%	i	-2.5%
O=C(Nc1ccc(N2CCOCC2)c(Cl)c1)c1c(F)c(F)c(F)c(F)c1F	i	-20.5%	i	12.6µM*	i	-11.4%
C/C(=N\NC(=O)c1ccc(C)cc1)c1c(C)[nH]n(-c2ccccc2)c1=O	?	?	?	.	?	14.6µM*
Cc1cccc(-n2cnc3sc(C)c(C)c3c2=O)c1	i	18.9%	i	7.0%	i	3.9%
CCc1ccc(C2=NNC(=Nc3cccc(S(=O)(=O)N(C)C)c3)SC2)cc1	?	20.6µM*	?	?	?	?
COc1cc(C(=O)NC(=S)Nc2ccc([N+](=O)[O-])cc2C)cc(OC)c1OC	i	-26.2%	i	0.0%	2.06µM*	-9.0%
COc1ccc(C2(C(=O)NCC3Cc4cccc(-c5nc(C)cnc5C)c4O3)CCCC2)cc1 (stereo not drawn)	.	.	i	.	.	.
Oc1cccc(/C=N/NC(=S)NCCN2CCOCC2)c1O	?	2.3%	i	.	i	-3.9%
CCCCN1CCCc2cc(CN(CCCN3CCOCC3)C(=O)Nc3ccc(CC)cc3)ccc21	i	.	i	3.6%	i	.
O=C(Cc1ccccc1)Nc1cc(Cl)ccc1Sc1ccccc1	i	6.3%	i	3.1%	18.4µM*	26.3%
Cc1ccc(-c2nc(C)c(CCNC(=O)C(=O)Nc3ccc(C)c(Cl)c3)s2)cc1	i	.	i	3.3%	i	.
CCN1CCN(C(=O)NC2CCCCC2)CC1	i	9.0%	i	-27.3%	i	6.8%
COc1cccc(-c2nc(SCC(=O)Nc3ccc4c(c3)OCCO4)c(-c3ccc(C)cc3)[nH]2)c1	20.6µM*	.	?	?	?	.
Oc1ccc(N=Nc2nc(-c3ccccc3)c(-c3ccccc3)[nH]2)cc1	?	-4.5%	11.2µM*	10.5%	?	-21.5%
COc1ccc(C(=O)c2nccc3cc(OC)c(OC)cc23)cc1OC	i	-0.7%	?	-16.8%	16.4µM*	2.2%
Cc1ccc2c(c1)C(c1ccccc1)N(C(=O)c1ccc(OC(C)C)cc1)CC(=O)N2 (stereo not drawn)	i	.	i	3.9%	i	.
O=C(NC(c1ccccc1)c1ccc2ccccc2n1)C1CCN(CCOc2ccc(Cl)cc2)CC1 (stereo not drawn)	?	3.66µM*	28.2µM*	28.2µM*	?	4.11µM*
O=[N+]([O-])c1cc(C(F)(F)F)ccc1N1CCN(S(=O)(=O)c2ccc3ccccc3c2)CC1	18.4µM*	-7.2%	i	-20.0%	5.17µM*	-13.4%
COCC(=O)Nc1cc(C(=O)N2CCCC2c2nccs2)c2c(c1)nc(-c1ccncc1)n2C (stereo not drawn)	.	.	i	.	.	.
O=Cc1ccccc1OCCOc1ccccc1C=O	i	10µM*	?	0.0%	i	7.08µM*
CCC[C@H]1C[C@H](C(=O)N[C@@H]([C@@H]2O[C@@H](SC)[C@@H](O)[C@@H](O)[C@@H]2O)[C@H](C)Cl)N(C)C1	.	.	.	-2.2%	.	.
